# Assay results: ChEMBL document CHEMBL3988442, “University of Dundee, Small-Polar-MMV Screening Library” (2021)
# In all, about 48,000 compounds went through this assay and about 13,000 (27%) showed an effect of 50% or more. The list shows a part of the results.
# Test system: Wolbachia pipientis
# Test: Anti-Wolbachia Cell-Based Screen
# Type: functional
# Design: scale not given: in the data most compounds retested in dose-response had high values
# Conditions: 5 µM
row,Compound,Percent Effect
1,COc1cc(-c2cc(=O)[nH]cn2)cc(OC)c1OC,108.3%
2,Cc1cc(NC(=O)NCc2ccccn2)n(C)n1,11.39%
3,Cn1cc(C2CCCN2Cc2csc(-c3ccsc3)n2)cn1 (stereo not drawn),2.773%
4,CC(CNS(N)(=O)=O)Oc1ccc(Cl)cc1 (stereo not drawn),-13.16%
5,CCOc1ccc(CCC(=O)N2CC[C@H]3C(=O)NCCO[C@H]3C2)cc1,8.218%
6,CC(C)=CCC1(CO)CCCN(Cc2nccs2)C1 (stereo not drawn),1.266%
7,Clc1cc(Cl)cc(OCCN2CCC(n3cncn3)CC2)c1,103.8%
8,CNc1ccnc(NCCSc2nccn2C)n1,3.348%
9,CC(Oc1cc(Cl)cc(Cl)c1)C(=O)NCCOCC(N)=O (stereo not drawn),92.53%
10,CCn1cc(CN2CCCN(C(=O)c3c(C)oc(C)c3C)CC2)cn1,105.9%
11,CCc1ccc(CC)c(NCC(=O)N2CCCC(NC(C)=O)C2)c1 (stereo not drawn),8.422%
12,CN1CCN(C[C@@H]2CN(Cc3c(Cl)cncc3Cl)C[C@@H]2CO)CC1,-1.243%
13,CCC(CC)CS(=O)(=O)NC(=O)C1CCCC1,-11.88%
14,CC(C)(C)c1cnc(CN2CCC(c3ccnn3CCO)CC2)o1,-7.147%
15,CCS(=O)(=O)Nc1ccc2[nH]c(C3CCC3)nc2c1,5.664%
16,CCN(Cc1ccncc1)c1nc(C)nc2oc(C)nc12,-65.89%
17,COc1cc(CNCCc2nc(C)cs2)cc2c1OCCO2.Cl,-10.19%
18,CCc1ccsc1CNC(=O)CNC(=O)C(C)(C)C,-1.133%
19,CC(C)(C)OC(=O)N1CC(CC(=O)NCc2ccnc(C3CC3)c2)C1,-29.57%
20,CN(Cc1ccc(F)cc1)C(=O)CN1CCOC(Cn2cccn2)C1 (stereo not drawn),121.8%
21,Cc1cccc(C(=O)N2CCN(C)CC2)c1NC(=O)c1ccncc1,-3.532%
22,O=C(c1n[nH]c2c1CCC2)N1CCCC1c1nc(-c2ccccc2)no1 (stereo not drawn),8.692%
23,Cn1cc(CN2CCC3(CCCN(Cc4ccccn4)C3)CC2)cn1,-1.039%
24,COc1cc(CN(C)C(=O)NCCC(=O)NC2CCCC2)ccc1SC,-22.89%
25,Cc1nn(C)c(C)c1C1CCCN1Cc1nc2ccccc2n1C (stereo not drawn),136.2%

row,Compound,Percent Effect
1,COc1ccccc1NC(=O)NCC(O)(c1ccccc1)C1CC1 (stereo not drawn),10.27%
2,CC(NC(=O)NC1CCN(CC2CCCC2)CC1)c1nccs1 (stereo not drawn),-2.566%
3,CCc1nnsc1C(=O)N(C)Cc1ccc(Br)o1,14.42%
4,CCc1cc(CNC(=O)N(C2CC2)C(C)c2ccco2)on1 (stereo not drawn),-6.882%
5,COCCN(Cc1cccc(OCCO)c1)Cc1ccccc1F,0.9238%
6,O=C(c1csnn1)N1CCCC(n2cncn2)C1 (stereo not drawn),98.21%
7,O=C1CCCN1Cc1nnc2n1CCCN(C(=O)c1ccco1)C2,122.9%
8,Cc1ncc(-c2nc3cc(S(=O)(=O)N4CCCC4)ccc3n2C)cn1,-2.365%
9,CS(=O)(=O)N1CCN(C(=O)c2cccc(Cl)c2)CC2(CNC(=O)C2)C1 (stereo not drawn),2.79%
10,CCOc1ccccc1-n1c(CNC)n[nH]c1=O,-1.505%
11,COc1cc(CC2CC(C(N)=O)=NO2)cc2c1OCO2 (stereo not drawn),107.2%
12,CCC[C@@H]1CN(S(=O)(=O)c2ccc(OC)c(OC)c2)C[C@H]1NC(C)=O,-5.851%
13,COc1ccc(F)c(-c2cc(C)nc(N)n2)c1,-7.785%
14,COc1cc(C(=O)NCCc2cccc(C)c2)on1,-13.11%
15,COc1ccc2[nH]cc(C(=O)N3C[C@@H](O)[C@H](NS(C)(=O)=O)C3)c2c1,146.2%
16,CCOC1CCCN(C(=O)c2cnc3c(cnn3C3CCCC3)c2)C1 (stereo not drawn),-8.504%
17,Cc1ccc(S(=O)(=O)NCCNc2cc(-n3cccc3)ncn2)c(C)c1,19.5%
18,Cc1ccc(CN2CCn3c(CN4CCN(C)CC4)cnc3C2C)s1.O=C(O)C(F)(F)F.O=C(O)C(F)(F)F.O=C(O)C(F)(F)F (stereo not drawn),98.84%
19,COc1ccc(Cl)cc1-n1c(COC(C)C)n[nH]c1=O,9.918%
20,CCCc1cc(CN(C)C2CC(C)(C)NC(C)(C)C2)n[nH]1,-6.342%
21,CSc1ccc(C(=O)C2CCCN(C(=O)CCCn3cncn3)C2)cc1 (stereo not drawn),89.8%
22,Cc1cnc(N2CCC3(CC2)CC3CN(C)Cc2cccnc2)nc1.O=C(O)C(F)(F)F.O=C(O)C(F)(F)F (stereo not drawn),2.289%
23,N#Cc1ccc(N2CCCN(C(=O)CC3CCCO3)CC2)cc1 (stereo not drawn),5.693%
24,Cc1ccc(CN(Cc2ccccn2)C(=O)C2CCCCCN2C)s1 (stereo not drawn),-49.91%
25,Cc1ccc2oc(CNC(C)c3nnc4n3CCCC4)cc2c1 (stereo not drawn),-13.95%

row,Compound,Percent Effect
1,CN(C)C(=O)Cc1ccccc1NCc1cccc(F)c1F,-19.09%
2,CCOCC(=O)N1C[C@@H]2CCN(c3cnccn3)C[C@@H]2C1.O=C(O)C(F)(F)F,110.3%
3,O=C(Nc1cccc(CN2CCC(CO)CC2)c1)c1cc(Cl)c[nH]1,101.9%
4,CCOc1nc2cnccc2n(CC(=O)Nc2ccccc2OC)c1=O,90.9%
5,COc1ccc(CN(C(=O)CCC(C)C)c2cnn(C)c2)c(OC)c1,-10.12%
6,CC(CCNC(=O)NCCc1ccc(S(N)(=O)=O)cc1)c1ccccc1 (stereo not drawn),2.961%
7,Cl.NCC1CCCCN1C(=O)Cc1ccc(F)c(F)c1 (stereo not drawn),-20.4%
8,CCN(C)c1ncnc2c1CCN(C(=O)c1ccccn1)CC2.O=C(O)C(F)(F)F.O=C(O)C(F)(F)F,-0.1551%
9,CCC1CN(CC(=O)NC(C)C)CCO1 (stereo not drawn),-17.56%
10,CN(Cc1ccsc1)C(=O)c1cc(S(=O)(=O)N(C)C)ccc1Cl,5.417%
11,O=C(O)C1CN(Cc2cccc(-c3ccccn3)c2)CCO1 (stereo not drawn),102.3%
12,CCCc1n[nH]c(C2CN(Cc3ncc[nH]3)CCO2)n1 (stereo not drawn),0.7755%
13,O=C1CC2(CCN(Cc3ncc[nH]3)CC2)CN1Cc1ccc(Cl)cc1,9.235%
14,COc1ccc(C)cc1CNC(=O)C1=NN(c2ccccc2)C(=O)CN1,14.16%
15,Cc1c(C(=O)N(C)c2ccccc2)cccc1N(C)S(C)(=O)=O,104.7%
16,Cc1cc(C)n(CC2CCCN2C(=O)CCCNc2ncccn2)n1 (stereo not drawn),-5.56%
17,Cc1ccccc1CCCN(Cc1ccccn1)S(C)(=O)=O,19.14%
18,CCc1nnsc1C(=O)N1CCCC(COc2ccc(F)cc2)C1 (stereo not drawn),-1.511%
19,c1cncc(CN2CCn3cc(CN4CCCCC4)nc3C2)c1,99.27%
20,CN(C)C(=O)CN1CCc2ncnc(N(C)C)c2CC1.O=C(O)C(F)(F)F,89.81%
21,Cc1cnc(N2CCCC3(COCCN(c4ccc(C)nn4)C3)C2)nc1 (stereo not drawn),111.1%
22,c1ccc(-c2nc(CCNCc3cccnc3)co2)cc1,108.2%
23,OCCN1CCN(Cc2coc(-c3cccc(F)c3)n2)CC1,105.3%
24,CCn1ncc2c1C(COC)CN(Cc1ccc(OC)cc1)C2 (stereo not drawn),12.18%
25,CC1CCCN(C(=O)c2cn(-c3ccc(C(F)(F)F)cn3)nn2)C1 (stereo not drawn),-4.176%

row,Compound,Percent Effect
1,COCC(=O)N1CCCC2(CCN(c3cncnc3)C2=O)C1 (stereo not drawn),-8.381%
2,O=C(O)C(F)(F)F.O=S(=O)(c1cccc(F)c1)N1CC[C@H]2[C@H]1CCN2c1ncccn1,-6.82%
3,Cc1cc(CN(C)Cc2ncc(-c3cccs3)o2)no1,-12.35%
4,COC[C@]12COC[C@H]1CN(C(=O)C1CC(F)(F)C1)C2,-2.486%
5,Cc1nc(N2CCC3(CCOC3)C2)c2cc[nH]c2n1 (stereo not drawn),96.01%
6,CNC(=O)c1cn2cc(-c3cccc(Cl)c3)n(CC=C(C)C)c(=O)c2n1,3.943%
7,Cc1cnn(-c2cccc(N3CCCC3)n2)c1,2.122%
8,Cc1ccccc1NC(=O)N1CC[C@@H]2CN(CC(C)C)S(=O)(=O)[C@@H]2CC1,-60.79%
9,O=C(O)C(F)(F)F.O=c1cccnn1CC1CN(CC2CCCC2)Cc2nccn2C1 (stereo not drawn),100.1%
10,CN(C)C(=O)c1ccc2c(c1)N(C)C(CC(=O)NCCC(C)(C)C)CO2 (stereo not drawn),1.305%
11,O=C(N[C@@H]1CCC[C@@H](n2ccnc2)[C@@H]1O)c1ccc2c(c1)CCCC2,113.7%
12,CCC(=O)N1CCC2(COCc3cnc(NCc4ccco4)nc32)C1 (stereo not drawn),102.3%
13,COC(=O)[C@H]1CN(C(C)=O)CCN1C(C)=O,-4.652%
14,CC(Cc1ccco1)NS(=O)(=O)N1CCCCCC1 (stereo not drawn),-8.82%
15,CCOCC1CN(S(C)(=O)=O)Cc2ncn(CC3CC3)c21 (stereo not drawn),-5.705%
16,Cn1cccc1CN1CCC2(CCCN(C(=O)Cc3cccnc3)C2)C1 (stereo not drawn),5.928%
17,CC(=O)N1CCCC1c1nnn2cc(-c3ccncc3)ccc12.O=C(O)C(F)(F)F (stereo not drawn),7.793%
18,N#Cc1ccc(C(=O)NCCCNc2ccc(C(F)(F)F)cn2)cc1,-7.343%
19,CC(C)CC(=O)N1CCCC2(CC(C(=O)Nc3ccccc3)=NO2)C1 (stereo not drawn),115.3%
20,Cc1cnn(C2CN(CC(=O)Nc3cccnc3)C2)c1,-2.546%
21,Cc1ccnc(N2CCN(C[C@]3(O)CCCN4CCCC[C@@H]43)CC2)c1,-8.166%
22,O=C(O)C(F)(F)F.O=C(O)C(F)(F)F.O=C(c1ccncc1F)N1Cc2nc(CN3CCCCC3)oc2C1,-18.26%
23,CC(=O)Nc1ccc(S(=O)(=O)Nc2c(F)cccc2F)cc1,12.85%
